The values below come from PubChem BioAssay AID1851 (National Center for Advancing Translational Sciences (NCATS), 2009).

The AC50 is the concentration giving half of the maximal activity seen.

Each structure is given as a SMILES string. In all, about 16,000 compounds went through this assay and about 4,000 (25%) were called active. Not shown: some 26% with an inconclusive outcome. Calls follow the shape of the dose curve; as a rule, active = well fitted curve in the direction sought with a large enough effect; inconclusive = small, poorly fitted or top-dose-only effect, or effect the other way; inactive = no such curve, though single readings can be large or run the other way. These entries were drawn from the full list.
% is scaled to controls: 0 for no effect and ±100 for the full control effect.

In this assay the target is Cytochrome P450 2C9 (Homo sapiens) (UniProt P11712). The assay is described as follows: Cytochrome panel assay with activity outcomes. The following applies: recombinant CYP, pro-luciferin dealkylation, luminescence, p450-cyp2c9; series mostly up to 57.1 µM.
Sequence of Cytochrome P450 2C9 (Homo sapiens) (P11712 whole entry, looked up): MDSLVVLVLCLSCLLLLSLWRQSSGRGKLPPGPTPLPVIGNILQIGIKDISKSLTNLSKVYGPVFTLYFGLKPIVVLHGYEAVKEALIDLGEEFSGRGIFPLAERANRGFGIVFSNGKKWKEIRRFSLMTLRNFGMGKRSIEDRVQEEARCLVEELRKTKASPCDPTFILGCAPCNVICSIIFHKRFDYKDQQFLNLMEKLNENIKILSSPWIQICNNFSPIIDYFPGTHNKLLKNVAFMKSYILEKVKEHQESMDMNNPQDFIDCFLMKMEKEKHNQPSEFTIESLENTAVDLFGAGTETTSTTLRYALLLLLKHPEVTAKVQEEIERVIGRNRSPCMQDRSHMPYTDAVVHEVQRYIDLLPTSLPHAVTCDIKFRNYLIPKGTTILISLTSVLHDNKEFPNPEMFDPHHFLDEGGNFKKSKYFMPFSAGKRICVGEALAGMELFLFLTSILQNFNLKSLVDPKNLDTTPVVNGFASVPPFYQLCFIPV
Consider `Cc1cc(C)cc(NC(=O)C/C(N)=N/O)c1`, for which the AC50 entry was “inactive”.

For the compound `Cc1ccc(-n2c(-c3ccc(Br)cc3)c[n+]3c2CCc2ccc4cccnc4c2-3)cc1`, the AC50 entry was “inactive”.

On to `CCC/C=C(\CCC)C(NC(=O)c1ccc(-c2ccccc2)cc1)c1ccc(C(=O)OC)cc1` (stereo not drawn), for which the AC50 result is “inactive”.

For `COc1cccc(Sc2cc(N3CCOCC3)nc(-c3ccccc3)n2)c1`, the AC50 is 10 µM (active).

As to `CC(C)CN1CCCC2(CCN(C(=O)c3cnccn3)CC2)C1`, the AC50 result was “inactive”.

`COc1ccc(CNc2nc3ccccc3n2Cc2ccccc2)cc1OC`: the AC50 was 8.91 µM (active).

Regarding `CCc1nc(SCC(=O)NCCc2ccccc2)c2oc3ccccc3c2n1`, the AC50 was 1.12 µM (active).

For the compound `CN(C)CCSCCO`, the activity, negative = inhibition is 13.5% [at 11.4 µM] (inactive).

For the compound `CCC/C=C(\CCC)C(NS(=O)(=O)c1ccc(C(F)(F)F)cc1)c1ccc(C(=O)OC)cc1` (stereo not drawn), the AC50 is 3.16 µM (active).

As for `CC(=O)/C=C/c1ccc2ccccc2n1`, the AC50 entry was “inactive”.

`Cc1ccccc1-n1nc2c(c1NC(=O)c1c(-c3ccccc3Cl)noc1C)CSC2`: the AC50 is 1.41 µM (active).

For the compound `Cc1cc(Cl)nc2ccc(Cc3ccc4nc(Cl)cc(C)c4c3)cc12`, the activity, negative = inhibition was 0.565% [at 11.4 µM] (inactive).

For the compound `CN1CCc2nc(N)nc(-c3nc(N)nc4c3CN(C)CC4)c2C1`, the activity, negative = inhibition is 5.01% [at 11.4 µM] (inactive).

For the compound `O=C(O)[C@@H]1Cc2c([nH]c3ccccc23)[C@@H](CCCCO)N1`, the activity, negative = inhibition was -6.46% [at 11.4 µM] (inactive).

Turning to `COc1ccc(C2/C(=C(/O)c3ccccc3)C(=O)C(=O)N2CC(C)O)c(OC)c1` (stereo not drawn), the AC50 result was “inactive”.

For `COc1ccc(-n2c(=O)c(-c3ccc(F)cc3)nc3cncnc32)cc1`, the AC50 entry was “inactive”.

For `COCCCNC(=O)c1ccc2c(=O)n(CC3CCCO3)c(=S)[nH]c2c1` (stereo not drawn), the AC50 entry was “inactive”.

Consider `O=C(O)c1nnsc1COCc1ccccc1`, for which the activity, negative = inhibition was -2.96% [at 11.4 µM] (inactive).

Take `Cc1ccc(C2C(=O)N(C3CCCC3)CC(=O)N2CC2COc3ccccc3O2)cc1` (stereo not drawn): the AC50 was 11.2 µM (active).

As for `Cc1nnc(SCc2nc(N)nc(Nc3ccccc3)n2)s1`, the AC50 was 10 µM (active).

As to `CCNC(=S)NNC(=O)Cc1ccccc1`, the AC50 result was “inactive”.

As for `C/C(=N\NC(=S)Nc1ccc(F)cc1)C1CC1`, the AC50 entry is “inactive”.

As to `O=C(c1cc(Br)ccc1O)c1cc(Br)ccc1O`, the AC50 is 0.1 µM (active).

Consider `Clc1ccc(Nc2ncn[nH]2)cc1`, for which the AC50 result was “inactive”.

As for `CN(C)CCN1C(=O)C(O)=C(C(=O)c2cc3ccccc3o2)C1c1ccccn1` (stereo not drawn), the AC50 entry is “inactive”.

In the case of `COc1ccc(O[C@H]2C=C[C@@H](c3ccccc3)O[C@H]2CO/N=C(/C)CCC(=O)OC[C@@H]2O[C@H](C#Cc3ccccc3)C=C[C@@H]2Oc2ccc(C)cc2)cc1`, the activity, negative = inhibition is -16.6% [at 11.4 µM] (inactive).

As for `CC(=O)OC[C@H]1O[C@@H](O/N=C2/[C@H]3O[C@@H]3[C@@H](O)[C@H]3[C@H]2CCn2c(=O)n(-c4ccccc4)c(=O)n23)[C@H](OC(C)=O)[C@@H](OC(C)=O)[C@@H]1OC(C)=O`, the activity, negative = inhibition was 10.3% [at 11.4 µM] (inactive).

For the compound `COc1cccc(/C=N\NC(=O)C2C(=O)NCC2c2ccccc2)c1O` (stereo not drawn), the AC50 is 14.1 µM (active).

Turning to `O=C(O)/C(=C\c1ccc(O)cc1)c1cccc2ccccc12`, the activity, negative = inhibition is -3.39% [at 11.4 µM] (inactive).

Consider `O=c1n(CCCN2CCN(c3cccc(Cl)c3)CC2)nc2ccccn12`, for which the AC50 entry is “inactive”.

Regarding `COc1ccc(OC)c(NC(=O)CC(Cc2ccccc2OC)C(=O)O)c1` (stereo not drawn), the AC50 was 2.24 µM (active).

Take `COCCn1c(=O)c(-c2cccc(C#N)c2)nc2cnc(Oc3ccccc3)nc21`: the AC50 was 7.94 µM (active).

As for `CC(C)=CCC/C(C)=C/CO/N=C1/C[C@@H](O)[C@@H](O)[C@@H]2[C@@H]3C(=O)N(Cc4ccccc4)C(=O)[C@H]3CC[C@@H]12`, the activity, negative = inhibition was 24.4% [at 11.4 µM] (inactive).

Consider `CN1CCN(c2nc3c(c(=O)n(C)c(=O)n3C)n2C)CC1`, for which the activity, negative = inhibition was 0.789% [at 11.4 µM] (inactive).

As for `COc1ncc2nc(-c3cc(F)cc(F)c3)c(=O)n(-c3ccccc3)c2n1`, the AC50 entry was “inactive”.

As to `COc1ccc(-c2cc(C(F)(F)F)nc(SCc3cccc(C(=O)O)c3)n2)cc1`, the AC50 is 7.94 µM (active).

`CC(C)n1nnc2ccccc2c1=O`: the AC50 entry is “inactive”.

For `C1=C(CN2CCOCC2)COc2c1cccc2OC[C@@H]1CNCCO1`, the AC50 entry is “inactive”.

In the case of `O=c1c(-c2ccc(F)cc2)nc2cncnc2n1C1CC1`, the AC50 result is “inactive”.

Regarding `Cc1cccc(CCNc2nc3ccccc3n3nnnc23)c1`, the AC50 result was “inactive”.

Take `CCCc1c(OCCCOc2ccc(OCC(=O)O)cc2)ccc(C(C)=O)c1O`: the AC50 was 10 µM (active).

For the compound `Cn1cccc1C(=O)N1CCC2(CC1)CN(Cc1ccc(C#N)cc1)C2`, the AC50 entry is “inactive”.

Turning to `C[C@@H](Cc1ccccc1)Nc1ncnc2c1ncn2[C@@H]1O[C@@H](CO)[C@H](O)[C@@H]1O`, the AC50 result is “inactive”.

With `COc1ncnc(NS(=O)(=O)c2ccc(N)cc2)c1OC`, the AC50 entry was “inactive”.

As to `Cc1noc(C)c1C(=O)N1CCC2(CC1)CCN(C(c1ccccc1)c1ccccc1)CC2`, the AC50 entry is “inactive”.

Take `O=c1cnc2cnc(N3CCOCC3)nc2n1CCc1ccccc1`: the AC50 is 10 µM (active).

As to `CCN(c1ccccc1)S(=O)(=O)c1ccc(NC(=S)NC(=O)c2ccc(Br)o2)cc1`, the AC50 was 1.58 µM (active).

Turning to `COc1ccc(CNc2ncnc3ccc(-c4cccnc4)cc23)c(OC)c1`, the activity, negative = inhibition was -24.5% [at 2.29 µM] (inactive).

As to `N[C@@H]1[C@@H]2[C@@H]3C[C@H]4N(CC[C@@]14C(=O)C(=O)O)CC3=CCO[C@@H]2CC(=O)O`, the activity, negative = inhibition is 5.63% [at 11.4 µM] (inactive).

Turning to `CCN(CC)C[C@@H](O)CN1CCCCc2nc(C)c(C)cc21`, the activity, negative = inhibition was -1.31% [at 11.4 µM] (inactive).

As to `CC(C)CO/N=C1/C[C@@H](O)[C@@H](O)[C@@H]2[C@@H]3C(=O)N(Cc4ccc5c(c4)OCO5)C(=O)[C@H]3CC[C@H]12`, the activity, negative = inhibition was -12.4% [at 11.4 µM] (inactive).

As to `O=C(O)C1CCCCC1C(=O)Nc1ccccc1Cl` (stereo not drawn), the AC50 result is “inactive”.

As to `CCOC(=O)c1sc(=N)n(-c2ccc(OC)cc2)c1C`, the AC50 is 3.16 µM (active).

As for `CC(C)(C)N1C(=O)[C@H]2[C@@H]3[C@H](O)C=CC(=O)[C@H]3CC[C@H]2C1=O`, the activity, negative = inhibition is 3.18% [at 11.4 µM] (inactive).

Regarding `CCOC(=O)c1c2c(n3ccccc13)C(=O)c1ccccc1C2=O`, the activity, negative = inhibition is -20.1% [at 11.4 µM] (inactive).

For the compound `Cc1cc(Cl)ccc1Oc1ncc(-c2ccc(Cl)cc2)cn1`, the AC50 result was “inactive”.

Regarding `CCNc1ncc2nc(-c3ccc(Cl)cc3)c(=O)n(Cc3ccc(F)cc3)c2n1`, the AC50 entry was “inactive”.

As for `COc1ccc2[nH]cc(CCNc3cc(-c4ccccc4C)ncn3)c2c1`, the activity, negative = inhibition was -17.1% [at 2.29 µM] (inactive).

`CCN(CC)CCOc1ccc(Cc2ccccc2)cc1`: the AC50 was 15.8 µM (active).

With `Cc1cc(NC(=O)c2ccccc2Cl)no1`, the AC50 entry is “inactive”.

`O=C(Nc1ccccc1)N[C@H]1C[C@H](C(=O)O)Nc2cc(Cl)cc(Cl)c21`: the AC50 entry is “inactive”.

Take `Cc1ccc(NC(=O)CCC(=O)NNS(=O)(=O)c2ccccc2)c(C)c1`: the AC50 result is “inactive”.

For `c1ccc2c(CN3CCN(Cc4c[nH]c5ccccc45)CC3)c[nH]c2c1`, the activity, negative = inhibition was -0.0395% [at 11.4 µM] (inactive).

As for `O=C(O)CSc1nc2ccccc2[nH]1`, the activity, negative = inhibition was -8.67% [at 11.4 µM] (inactive).

Consider `CCCOc1ccccc1-c1nc2n[nH]nc2c(=O)[nH]1`, for which the AC50 result was “inactive”.

For the compound `Cc1ccc(NC(=O)CCc2c(C)nc3ncnn3c2C)nc1`, the AC50 result was “inactive”.

On to `NC1CCN(c2cccc(Cl)n2)CC1`, for which the AC50 entry was “inactive”.

Consider `COc1ccc(-c2nc3cnc(N4CCN(C)CC4)nc3n(C3CC3)c2=O)cc1`, for which the AC50 entry is “inactive”.

As for `CCOC(=O)NCN1C(=O)C2C3C=CC(C3)C2C1=O` (stereo not drawn), the AC50 result was “inactive”.

As to `Cc1cccc(NC(=S)NC(=O)CCc2ccccc2)c1`, the AC50 is 7.94 µM (active).

`Clc1ccccc1-c1nc(-n2ccnc2)c2ccccc2n1`: the activity, negative = inhibition is -16.4% [at 2.29 µM] (inactive).

With `CCOC(=O)c1cnc(SCCc2ccccc2)nc1N`, the AC50 is 11.2 µM (active).

Take `CO[C@H]1COC(=O)CCC[C@H](C)[C@H](OC)COC(=O)C/C=C\[C@@H]1C`: the activity, negative = inhibition is 25.3% [at 11.4 µM] (inactive).

For `Cc1cnc(CNc2ncnc3ccc(-c4ccccc4Cl)cc23)cn1`, the activity, negative = inhibition was -25% [at 2.29 µM] (inactive).

On to `CN(C(=O)c1cnc(N2CCN(c3ncccn3)CC2)c2ccccc12)c1ccc(Cl)cc1`, for which the AC50 was 5.01 µM (active).

As for `CC(C)CN1CC[C@@]2(CCCN(S(=O)(=O)c3ccccc3)C2)C1`, the AC50 result is “inactive”.

As for `Cc1cc(C)c(NC(=O)C(C)Sc2nnc(-c3ccco3)n2-c2ccccc2)c(C)c1` (stereo not drawn), the AC50 is 10 µM (active).

`C=CCNc1nc(-c2ccc(Cl)cc2)cs1`: the AC50 is 22.4 µM (active).

With `O=C(CCCCCn1c(=S)[nH]c2cc3c(cc2c1=O)OCO3)N1CCN(C2CCCCC2)CC1`, the AC50 was 1.12 µM (active).

Regarding `Cc1ccc2nc(SCC(=O)NCc3cccs3)c(C#N)cc2c1`, the AC50 result was “inactive”.

Regarding `O=C1NC(=O)[C@@](Cc2ccccc2)(c2cccnc2)N1`, the activity, negative = inhibition was -6.71% [at 11.4 µM] (inactive).

Turning to `CC(=O)Nc1ccc(S(=O)(=O)N2CCC(N(C)CCC(C)C)CC2)cc1`, the AC50 entry was “inactive”.

Consider `CC(C)NC(=O)N1CCCC2(CCN(C(=O)c3cc(C(F)(F)F)cc(C(F)(F)F)c3)CC2)C1`, for which the AC50 result was “inactive”.

On to `COC(=O)CNC(=O)CN1C(=O)N(c2ccc(Cl)cc2)C(N(O)C(=O)Nc2ccc(Cl)cc2)C1(C)C` (stereo not drawn), for which the concentration at half-maximal activity (AC50) is 14.1 µM (active).

For the compound `COc1ccc(C[C@@H]2c3cc(OC)c(OC)cc3CC[N@+]2(C)CCC(=O)OCCCCCOC(=O)CC[N@@+]2(C)CCc3cc(OC)c(OC)cc3[C@H]2Cc2ccc(OC)c(OC)c2)cc1OC`, the AC50 result was “inactive”.

With `CCc1nc2cc(CC(=O)O)ccc2o1`, the AC50 result was “inactive”.

Regarding `Cc1nc2ccccn2c1C(=O)CSc1ccccc1Cl`, the AC50 is 11.2 µM (active).

Take `CCc1cc2c(=O)c(-c3cnn(-c4ccccc4)c3)coc2c(CN2CCOCC2)c1O`: the AC50 is 2.51 µM (active).

Consider `O=C(Nc1nccs1)C1Cc2ccccc2CN1S(=O)(=O)c1ccc(F)cc1` (stereo not drawn), for which the AC50 is 12.6 µM (active).

Turning to `C[C@H](C[C@H](N)C(=O)O)C(=O)O`, the AC50 result is “inactive”.

`OCCN(Cc1ccccc1)Cc1cccc(Cl)c1Cl`: the AC50 is 3.98 µM (active).

For the compound `CN=C(NC#N)NCCSC[C@H]1N=CN=C1C`, the AC50 result was “inactive”.

For the compound `Clc1ccccc1C(Nc1ncccn1)Nc1ncccn1`, the activity, negative = inhibition was 4.43% [at 11.4 µM] (inactive).
